# Results reported in the supplement of paper PMC10849652.
# The full data set covers some 7,900 targets. This sample favours those with a hit. About 0.6% of all pairs of compound and target were hits. Unmarked numbers belong to inactive results.
# Legend:
# Experiment in all cases: log2 fold change, soluble protein after heating vs DMSO (PISA); higher = thermal stabilisation; K562 cells, 10 uM, 30 min; active = over 0.2 and 3.5 SD of the protein, either way, in both replicates (recomputed)
# [1] = compound: CC1=C(C=C(C=C1)NC(=O)C2=CC(=CC=C2)C(C)(C)C#N)NC3=CC4=C(C=C3)N=CN(C4=O)C
# Summary of the method: (§1)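 Values are thermal stability changes relative to control samples and are taken from duplicates. They are stated as log2 fold changes. Before quantification by TMTpro 16plex LC-MS/MS with equalised channel sums, K562 cells at 2×10^6 cells/mL were treated with 10 μM compound for 30 min, heated in aliquots for 3 min across 48°C-58°C, pooled, extracted in PBS with 0.5% NP-40 at 4°C, and centrifuged at 21,000xg for 90 min to give the soluble supernatant.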
# [2] = compound: CC1=C(C=C(C=C1)NC(=O)C2=CC(=CC=C2)N(C)C)NC(=O)C3=CC=C(C=C3)O
# Summary of the method: as §1
# [3] = compound: CC1=CC=C(C=C1)SC2=C3C=C(SC3=CN=C2)C(=O)N
# Summary of the method: as §1
# [4] = compound: CC1=NC(=CC=C1)C2=C(N=C(N2)C(C)(C)C)C3=CC4=NC=CN=C4C=C3
# Summary of the method: as §1
# [5] = compound: CCCCN(Cc1ccc(C(=O)NO)cc1)C(=O)Nc1ccccc1 [Nexturastat A]
# Summary of the method: as §1
# [6] = compound: CCCS(=O)(=O)Nc1ccc(F)c(C(=O)c2c[nH]c3ncc(-c4ccc(Cl)cc4)cc23)c1F [vemurafenib]
# Summary of the method: as §1
# [7] = compound: CCCS(=O)(=O)Nc1ccc(F)c(C(=O)c2c[nH]c3ncc(Cl)cc23)c1F
# Summary of the method: as §1
# [8] = compound: CCCc1cc(C)[nH]c(=O)c1CNC(=O)c1cc(-c2ccnc(N3CCN(C)CC3)c2)cc2c1cnn2C(C)C
# Summary of the method: as §1
# [9] = compound: CCN(CC)Cc1ccc2cc(COC(=O)Nc3ccc(C(=O)NO)cc3)ccc2c1 [givinostat]
# Summary of the method: as §1
# [10] = compound: CCN(CCCOc1ccc2c(Nc3cc(CC(=O)Nc4cccc(F)c4)[nH]n3)ncnc2c1)CCOP(=O)(O)O [barasertib]
# Summary of the method: as §1
# [11] = compound: CC[C@@H]1C(=O)N(C)c2cnc(Nc3ccc(C(=O)NC4CCN(C)CC4)cc3OC)nc2N1C1CCCC1
# Summary of the method: as §1
# [12] = compound: CC[C@@H]1C(=O)N(C)c2cnc(Nc3ccc(C(=O)N[C@H]4CC[C@H](N5CCN(CC6CC6)CC5)CC4)cc3OC)nc2N1C(C)C [volasertib]
# Summary of the method: as §1
# [13] = compound: CC[C@H](C)N1C=C(C2=C(C=C(C=C21)C3=CN=C(C=C3)N4CCNCC4)C(=O)NCC5=C(C=C(NC5=O)C)C)C
# Summary of the method: as §1
# [14] = compound: CC[C@H](C)[C@@H](C(=O)N[C@@H]([C@@H](C)O)C(=O)N[C@@H](CC(C)C)C(=O)[C@]1(CO1)C)NC(=O)[C@H]([C@@H](C)CC)N(C)C(=O)C [epoxomicin]
# Summary of the method: as §1
# [15] = compound: CCn1c(C(=O)N(C2CC2)C2CC2)cc2c3c(ncn3C)c(Nc3cc(C)n(C)n3)nc21
# Summary of the method: as §1
# [16] = compound: CCn1cc(-c2ccnc3[nH]c(-c4cccc(CN(C)C)c4)cc23)c(-c2ccc(NC(=O)N(C)C)cc2)n1
# Summary of the method: as §1
# [17] = compound: CN(C)CC(=O)Nc1ccc2[nH]c(=O)c3ccccc3c2c1
# Summary of the method: as §1
# [18] = compound: CN(CCOC1=CC=C(C=C1)C[C@H]2C(=O)NC(=O)S2)C3=CC=CC=N3 (racemic) [rosiglitazone]
# Summary of the method: as §1
# [19] = compound: CN1C2=C(C3=C1C(=O)N(N=C3)CC4=CC(=CC=C4)N)SC(=C2)S(=O)C
# Summary of the method: as §1
# [20] = compound: CN1CCC(CNc2ccc3ncc(-c4cccc(OC(F)(F)F)c4)n3n2)CC1
# Summary of the method: as §1
# UniProt O15347, sequence (O15347 whole entry, looked up): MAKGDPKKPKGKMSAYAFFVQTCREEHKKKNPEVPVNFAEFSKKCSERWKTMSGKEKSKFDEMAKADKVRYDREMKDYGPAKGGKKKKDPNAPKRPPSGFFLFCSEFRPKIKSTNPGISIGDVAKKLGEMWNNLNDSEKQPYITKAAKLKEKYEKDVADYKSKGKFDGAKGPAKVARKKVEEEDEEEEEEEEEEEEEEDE
# UniProt Q6P3S6, sequence (Q6P3S6 whole entry, looked up): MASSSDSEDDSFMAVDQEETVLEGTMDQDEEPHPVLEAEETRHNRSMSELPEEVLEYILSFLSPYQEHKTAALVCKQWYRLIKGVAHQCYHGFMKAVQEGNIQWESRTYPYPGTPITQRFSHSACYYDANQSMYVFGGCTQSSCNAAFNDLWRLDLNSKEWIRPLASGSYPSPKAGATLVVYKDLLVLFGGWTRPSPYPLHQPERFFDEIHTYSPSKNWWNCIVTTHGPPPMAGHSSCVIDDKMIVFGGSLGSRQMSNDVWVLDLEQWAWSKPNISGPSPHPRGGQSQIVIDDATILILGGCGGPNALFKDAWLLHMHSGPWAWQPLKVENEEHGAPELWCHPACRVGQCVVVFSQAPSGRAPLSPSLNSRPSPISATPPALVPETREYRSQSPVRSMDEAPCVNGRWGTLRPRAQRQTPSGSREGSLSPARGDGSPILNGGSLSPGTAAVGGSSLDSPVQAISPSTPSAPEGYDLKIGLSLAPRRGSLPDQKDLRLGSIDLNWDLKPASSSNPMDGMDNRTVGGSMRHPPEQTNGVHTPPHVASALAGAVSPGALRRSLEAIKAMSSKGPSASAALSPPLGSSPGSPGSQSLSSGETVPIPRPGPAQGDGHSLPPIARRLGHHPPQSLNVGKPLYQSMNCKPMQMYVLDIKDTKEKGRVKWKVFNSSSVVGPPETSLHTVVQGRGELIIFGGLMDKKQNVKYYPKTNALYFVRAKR
# UniProt P52655, sequence (P52655 whole entry, looked up): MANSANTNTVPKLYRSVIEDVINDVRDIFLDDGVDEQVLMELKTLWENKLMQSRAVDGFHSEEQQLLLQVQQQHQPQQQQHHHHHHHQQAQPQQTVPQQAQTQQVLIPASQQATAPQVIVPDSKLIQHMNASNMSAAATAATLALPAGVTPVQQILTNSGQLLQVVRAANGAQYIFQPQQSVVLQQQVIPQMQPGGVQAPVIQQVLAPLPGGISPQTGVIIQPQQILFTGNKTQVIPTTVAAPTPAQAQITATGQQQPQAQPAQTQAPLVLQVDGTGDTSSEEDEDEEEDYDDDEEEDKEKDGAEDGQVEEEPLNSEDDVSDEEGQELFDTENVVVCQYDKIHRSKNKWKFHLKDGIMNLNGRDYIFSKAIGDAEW
# UniProt Q9H0R8, sequence (Q9H0R8 whole entry, looked up): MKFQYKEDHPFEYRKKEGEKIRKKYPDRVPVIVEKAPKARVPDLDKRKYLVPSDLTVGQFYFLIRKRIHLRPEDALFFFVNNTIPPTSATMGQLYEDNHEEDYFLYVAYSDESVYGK
# UniProt O14929, sequence (O14929 whole entry, looked up): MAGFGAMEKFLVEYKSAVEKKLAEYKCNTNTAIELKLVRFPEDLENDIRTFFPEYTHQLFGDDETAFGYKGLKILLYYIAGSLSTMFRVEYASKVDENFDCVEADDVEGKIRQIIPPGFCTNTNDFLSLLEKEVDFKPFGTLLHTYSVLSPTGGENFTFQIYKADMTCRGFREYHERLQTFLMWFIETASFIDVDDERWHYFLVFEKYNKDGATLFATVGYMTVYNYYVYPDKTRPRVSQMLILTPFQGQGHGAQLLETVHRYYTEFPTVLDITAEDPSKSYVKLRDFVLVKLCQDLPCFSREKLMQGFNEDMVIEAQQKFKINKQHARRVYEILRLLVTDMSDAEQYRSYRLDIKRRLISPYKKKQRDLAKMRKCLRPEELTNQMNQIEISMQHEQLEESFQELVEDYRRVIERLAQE
# UniProt Q9H4A6, sequence (Q9H4A6 whole entry, looked up): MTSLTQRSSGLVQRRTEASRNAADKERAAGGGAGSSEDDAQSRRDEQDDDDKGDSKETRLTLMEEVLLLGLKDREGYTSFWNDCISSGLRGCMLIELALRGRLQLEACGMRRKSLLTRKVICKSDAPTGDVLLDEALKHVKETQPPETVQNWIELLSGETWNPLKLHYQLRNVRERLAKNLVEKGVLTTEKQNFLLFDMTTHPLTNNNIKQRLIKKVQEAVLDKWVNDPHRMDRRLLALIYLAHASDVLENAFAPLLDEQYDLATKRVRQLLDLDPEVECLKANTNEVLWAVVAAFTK
# UniProt Q9BUJ2, sequence (Q9BUJ2 whole entry, looked up): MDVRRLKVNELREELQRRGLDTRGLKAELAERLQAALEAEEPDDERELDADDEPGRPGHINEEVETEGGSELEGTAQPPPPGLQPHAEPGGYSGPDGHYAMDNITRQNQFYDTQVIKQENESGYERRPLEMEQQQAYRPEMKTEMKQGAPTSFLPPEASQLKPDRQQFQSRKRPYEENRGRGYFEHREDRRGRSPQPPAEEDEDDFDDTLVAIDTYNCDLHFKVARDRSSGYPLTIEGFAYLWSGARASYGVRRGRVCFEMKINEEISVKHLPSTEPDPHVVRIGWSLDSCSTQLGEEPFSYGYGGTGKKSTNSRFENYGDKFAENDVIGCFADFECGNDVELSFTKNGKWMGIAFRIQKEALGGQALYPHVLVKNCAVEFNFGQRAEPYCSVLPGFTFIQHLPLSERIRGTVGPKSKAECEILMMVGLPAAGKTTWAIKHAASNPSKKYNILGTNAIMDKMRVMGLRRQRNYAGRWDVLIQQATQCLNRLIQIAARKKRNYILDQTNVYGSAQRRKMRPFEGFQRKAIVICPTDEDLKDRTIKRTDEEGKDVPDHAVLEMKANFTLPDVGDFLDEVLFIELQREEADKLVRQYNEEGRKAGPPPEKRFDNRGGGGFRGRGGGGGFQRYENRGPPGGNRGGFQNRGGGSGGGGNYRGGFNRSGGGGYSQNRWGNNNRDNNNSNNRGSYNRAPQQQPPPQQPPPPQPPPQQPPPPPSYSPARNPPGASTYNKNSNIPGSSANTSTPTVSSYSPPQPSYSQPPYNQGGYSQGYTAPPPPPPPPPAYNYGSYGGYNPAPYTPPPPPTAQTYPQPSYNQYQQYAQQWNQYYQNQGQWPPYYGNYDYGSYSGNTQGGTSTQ
# UniProt P54803, sequence (P54803 whole entry, looked up): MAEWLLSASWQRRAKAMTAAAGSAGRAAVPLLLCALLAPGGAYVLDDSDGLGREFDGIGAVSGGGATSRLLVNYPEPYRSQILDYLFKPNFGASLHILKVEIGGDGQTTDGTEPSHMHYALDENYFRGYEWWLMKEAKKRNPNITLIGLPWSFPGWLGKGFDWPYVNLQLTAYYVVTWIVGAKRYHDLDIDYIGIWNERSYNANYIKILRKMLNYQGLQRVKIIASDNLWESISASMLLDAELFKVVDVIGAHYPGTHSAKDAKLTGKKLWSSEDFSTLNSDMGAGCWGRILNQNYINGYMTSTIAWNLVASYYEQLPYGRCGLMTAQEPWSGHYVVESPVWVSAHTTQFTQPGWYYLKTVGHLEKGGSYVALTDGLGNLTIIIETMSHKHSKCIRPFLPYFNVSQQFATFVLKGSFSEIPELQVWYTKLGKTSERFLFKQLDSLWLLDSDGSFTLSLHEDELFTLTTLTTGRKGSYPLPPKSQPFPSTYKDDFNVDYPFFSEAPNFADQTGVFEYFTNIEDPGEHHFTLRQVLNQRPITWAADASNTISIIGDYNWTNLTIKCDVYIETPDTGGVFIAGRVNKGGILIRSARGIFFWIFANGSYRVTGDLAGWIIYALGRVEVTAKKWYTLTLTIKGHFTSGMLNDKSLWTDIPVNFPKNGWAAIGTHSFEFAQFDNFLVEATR
# UniProt Q10472, sequence (Q10472 whole entry, looked up): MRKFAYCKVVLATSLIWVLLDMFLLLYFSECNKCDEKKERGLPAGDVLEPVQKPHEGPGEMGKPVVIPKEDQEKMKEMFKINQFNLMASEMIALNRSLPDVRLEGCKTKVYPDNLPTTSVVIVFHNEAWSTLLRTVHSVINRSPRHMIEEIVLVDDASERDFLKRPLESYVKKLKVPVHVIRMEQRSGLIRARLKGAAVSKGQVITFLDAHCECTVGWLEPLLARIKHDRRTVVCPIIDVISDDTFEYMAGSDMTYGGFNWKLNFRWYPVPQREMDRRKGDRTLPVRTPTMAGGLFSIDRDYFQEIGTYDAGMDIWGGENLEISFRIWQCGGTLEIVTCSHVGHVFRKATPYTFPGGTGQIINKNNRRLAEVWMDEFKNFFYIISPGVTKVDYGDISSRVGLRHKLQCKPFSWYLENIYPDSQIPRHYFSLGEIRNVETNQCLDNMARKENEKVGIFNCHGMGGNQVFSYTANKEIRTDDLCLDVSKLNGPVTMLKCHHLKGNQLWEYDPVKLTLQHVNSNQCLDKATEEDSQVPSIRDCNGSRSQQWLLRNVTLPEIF
# UniProt Q8NB37, sequence (Q8NB37 whole entry, looked up): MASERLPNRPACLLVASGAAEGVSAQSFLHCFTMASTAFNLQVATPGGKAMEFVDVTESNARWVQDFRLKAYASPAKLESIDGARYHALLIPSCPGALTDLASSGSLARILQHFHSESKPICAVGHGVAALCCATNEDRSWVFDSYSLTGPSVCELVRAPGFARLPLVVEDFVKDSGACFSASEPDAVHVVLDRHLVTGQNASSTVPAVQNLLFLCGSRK
# UniProt P08754, sequence (P08754 whole entry, looked up): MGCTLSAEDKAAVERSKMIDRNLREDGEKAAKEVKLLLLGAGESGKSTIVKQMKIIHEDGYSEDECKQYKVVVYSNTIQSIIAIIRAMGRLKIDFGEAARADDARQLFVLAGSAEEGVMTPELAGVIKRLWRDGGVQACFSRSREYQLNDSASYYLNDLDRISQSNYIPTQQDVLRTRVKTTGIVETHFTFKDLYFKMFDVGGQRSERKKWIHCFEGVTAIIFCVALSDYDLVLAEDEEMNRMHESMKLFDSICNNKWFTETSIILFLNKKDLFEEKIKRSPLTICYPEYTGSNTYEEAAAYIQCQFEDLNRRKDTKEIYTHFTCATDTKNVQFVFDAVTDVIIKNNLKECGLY
Target,log2 fold change [1],log2 fold change [2],log2 fold change [3],log2 fold change [4],log2 fold change [5],log2 fold change [6],log2 fold change [7],log2 fold change [8],log2 fold change [9],log2 fold change [10],log2 fold change [11],log2 fold change [12],log2 fold change [13],log2 fold change [14],log2 fold change [15],log2 fold change [16],log2 fold change [17],log2 fold change [18],log2 fold change [19],log2 fold change [20]
GALC (UniProt P54803),0.002,-0.032,0,-0.013,0.012,-0.03,-0.03,-0.049,0.036,0.002,-0.275 (active),-0.959 (active),-0.009,0.042,0.012,0.096,0.01,-0.006,-0.011,-0.403 (active)
GABARAPL1 isoform 2 (UniProt Q9H0R8),-0.008,0.003,0.006,0.002,-0.013,-0.016,-0.025,-0.007,0.044,0.021,-0.303 (active),-0.186,0.035,-0.029,-0.037,0.007,0.034,0.03,-0.135,-0.187
FAM91A1 (UniProt Q658Y4),0.035,0.034,-0.036,-0.048,0.286 (active),-0.055,0.051,0.07,0.024,0.06,0.062,0.221,-0.007,-0.675 (active),-0.08,-0.015,-0.003,0.037,0.001,0.233 (active)
GATD1 (UniProt Q8NB37),0.054,-0.041,-0.023,-0.108,0.067,-0.047,-0.06,0.021,0.013,0.024,-0.023,-0.009,-0.032,0.078,0.013,-0.034,-0.02,0.013,0.011,-0.049
FBXO3 (UniProt Q9UK99),-0.042,-0.08,0,-0.018,-0.043,-0.089,-0.025,-0.057,0.049,-0.043,0.041,0.042,0.052,0.007,0.001,-0.074,-0.03,0.045,0.023,-0.038
GALNT1 (UniProt Q10472),-0.004,0,0.03,0.067,0.001,0.02,-0.021,-0.055,0.003,0.007,-0.06,-0.218 (active),-0.011,-0.068,-0.005,-0.041,-0.011,0.003,-0.074,0.106
HAT1 (UniProt O14929),0.042,-0.037,0.008,0.095,-0.034,0.087,0.013,0.007,0.005,0.025,-0.185,-0.313 (active),0.02,0.035,0.014,-0.057,-0.007,0.049,-0.081,0.026
HSPA8 (UniProt P11142),0.021,0.005,-0.025,0.011,-0.011,-0.008,-0.02,0.04,-0.02,-0.005,0.001,0.113,-0.007,0.008,0.012,-0.002,-0.037,-0.019,-0.034,0.079
GTF2A1 (UniProt P52655),-0.086,-0.05,-0.023,-0.006,0.077,0.005,-0.057,-0.011,-0.01,0.021,-0.012,0.061,-0.051,0.201,0.019,0.035,-0.006,-0.029,-0.018,-0.051
GNAI3 (UniProt P08754),0.125,-0.012,-0.07,-0.021,0.072,0.037,-0.025,0.069,-0.263 (active),0,0.089,0.147,-0.011,0.014,0.036,-0.071,-0.012,-0.101,-0.046,0.075
HMGB3 (UniProt O15347),-0.012,0,0.006,0.011,-0.014,-0.083,0.011,0.202,-0.016,-0.008,-0.182,0.064,0.053,-0.007,0.015,-0.021,-0.022,0,-0.039,0.015
HNRNPUL1 (UniProt Q9BUJ2),-0.063,-0.058,-0.013,0.03,0.024,0.032,-0.033,0.024,0.046,0.04,0.051,-0.069,0.014,0.019,-0.029,0.004,0.013,-0.001,0.099,0.031
GNPAT (UniProt O15228),-0.03,-0.046,0.007,0,-0.039,0.023,0.045,0.03,0.022,0.044,-0.065,-0.149,-0.02,0.04,0.044,-0.066,-0.027,0.066,-0.084,-0.354 (active)
HAX1 (UniProt O00165),-0.018,-0.101,0.03,-0.058,0.066,-0.012,0.082,0.045,0.009,0.046,-0.087,-0.393 (active),-0.011,-0.018,-0.031,0.084,0.05,0.023,0.012,-0.584 (active)
GOLPH3 (UniProt Q9H4A6),0.074,-0.031,-0.017,0.022,-0.017,0.015,0.058,-0.011,-0.007,0.023,0.029,0.008,0.086,0.084,-0.016,-0.059,-0.001,0.037,-0.075,0.236 (active)
FBXO42 (UniProt Q6P3S6),-0.033,0.164,-0.038,0.04,-0.072,-0.086,0.083,-0.025,0.09,0.015,0.093,0.011,0.028,0.056,-0.031,0.002,-0.019,0.027,0.032,0.021
